We go through 37 molecules from PubChem BioAssay (Tox21).

SMILES strings stand for the structures. Records with an inconclusive call do not appear. Values without a mark were called inactive. Unless noted, calls follow the shape of the dose curve; as a rule, active = well fitted cell-killing curve with a large enough effect in the repeat runs; inconclusive = weak or mixed curves, or effect the other way; inactive = no such curve, though single readings can be large or run the other way.
% is scaled to controls: 0 for no effect and ±100 for the full control effect.

The first experiment in a line: qHTS assay to identify small molecule antagonists of the vitamin D receptor (VDR) signaling pathway - cell viability counter screen (AID 743225). Also: nearly all actives have a fitted effect of over 50% in size. As to conditions: VDR-bla HEK293T viability, CellTiter-Glo luminescence, 16 h; series mostly up to 61 µM; viability change, negative = cytotoxic: at the top concentration. The procedure, abridged:
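VDR-UAS-bla HEK 293T cells were plated and incubated 4 h at 37C, then dosed with compound plus 3 nM (final) 1-alpha,25-dihydroxyvitamin D3 for 16 h. After the 2 h beta-lactamase read, viability in the same wells was read as CellTiter-Glo luminescence after 30 min at room temperature.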
For orientation: qHTS replaces the single test concentration by a dilution series.
As to `C=C(C)C1CCC(C)(O)CC1` (stereo not drawn), the “viability change, negative = cytotoxic” value was 3.32%. `CC(C)N(c1ccccc1)C(C)C`: the “viability change, negative = cytotoxic” value is 0.771%.

`CC(C)c1ccc2cc(C(C)C)ccc2c1`: the “viability change, negative = cytotoxic” value is 7.83%. With `Cc1cc(Cl)c(C)cc1Cl`, the “viability change, negative = cytotoxic” value was -0.664%. Still for that read-out and setting: to `O=C(O)Cc1cn(-c2ccccc2)nc1-c1ccc(Cl)cc1` belongs -3.89%; to `COC(=O)CCc1ccc(OCC(O)CNC(C)C)cc1` (stereo not drawn), -7.63%.

Another experiment can be described thus: qHTS assay to identify small molecule agonists of the NFkB signaling pathway (AID 1159509; active = well fitted curve in the direction sought with a large enough effect in the signal ratio in the repeat runs, not every such curve was filed as active; the % refers to the signal ratio). As to conditions: NFkB-bla ME-180 cells, beta-lactamase FRET ratio, 5 h; series mostly up to 61 µM; activation: at the top concentration. The procedure, abridged: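 Pathway activation was measured in ME-180 cells stably expressing beta-lactamase under NF-kB response element control. Substrate cleavage was read as the 460/530 nm emission shift after 5 hr compound incubation.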
In the case of `NNc1nnc(NN)c2ccccc12`, the “activation” value is -0.197%.

In the case of `C=CCCCCCCCCCCCC`, the “activation” value is 0.0267%.

For the molecule `O=C(O)c1ccc(Cl)cc1Cl`, the “activation” value was 0.221% [at 78.8 µM]. The same measure, in the same setting: with `O=C1CC(c2ccc(Cl)cc2)CC(=O)N1` the figure was -0.0621%. With `Cc1nc2n(c(=O)c1CCN1CCC(c3noc4cc(F)ccc34)CC1)CCC[C@H]2O`, the “activation” value was 0% [at 28.5 µM]. Regarding `CN(C)C(=O)CNC(=O)Cc1ccccc1`, the “activation” value is -0.427%. The same measure, in the same setting: to `C=C(C)C(=O)OCC(C)(C)COC(=O)C(=C)C` belongs 0.364%. Regarding `O=C(O)c1cc(Cl)cc([N+](=O)[O-])c1Cl`, the “activation” value was 0.0517%. Consider `O=S(=O)(O)c1ccc2cc(O)c(S(=O)(=O)O)cc2c1`, for which the “activation” value is 1.18%.

On to `On1nnc2ccccc21`, for which the “activation” value is -1.11%. Still for that read-out and setting: with `CN=C(NC#N)Nc1ccc(C2=NNC(=O)CC2C)cc1` (stereo not drawn) the figure was 0.107%; with `CC(=O)Nc1cccc(C)c1`, 0.0755% [at 78.8 µM]. On to `CCc1ccc(C=O)cc1`, for which the “activation” value is -0.366%. Still for that read-out and setting: to `CC/C=C\CC1=C(C)CCC1=O` belongs 0.0785%.

On to `OC[C@H](Cc1cccc(O)c1)[C@H](CO)Cc1cccc(O)c1`, for which the “activation” value is -0.992% [at 78.8 µM]. Take `COc1ccc(Br)c(C)c1`: the “activation” value was 0.194% [at 78.8 µM].

As for `Cc1ccc(C=O)cc1C`, the “activation” value is -0.362%. Same read-out and setting: to `CCCC/C=C\CCCCCCCCCC=O` belongs 0.0324%; to `COc1cc2c(cc1OC)[C@@H]1CC(=O)[C@@H](CC(C)C)CN1CC2`, 0.398%; to `c1ccc2nccnc2c1`, -0.58% [at 78.8 µM]. As to `Cc1ccc2ccc(Cl)cc2n1`, the “activation” value was 0.578%.

Take `CC(=O)OC(C)OC(=O)C(C)c1ccc(-c2ccccc2)c(F)c1` (stereo not drawn): the “activation” value was -0.0917%.

Take `CC(C)(C)c1nnc(NS(=O)(=O)c2ccc(N)cc2)s1`: the “activation” value is 0.0372%.

In the case of `CCn1ccc(NS(=O)(=O)c2ccc(N)cc2)nc1=O`, the “activation” value is 0.0772%.

In the case of `COc1ccc2c(c1)C(=O)N(CCc1ccc(S(=O)(=O)NC(=O)NC3CCCCC3)cc1)C(=O)C2(C)C`, the “activation” value was -0.0868%.

For the molecule `Cc1ccc2c(c1)OCC(=O)CO2`, the “activation” value is -0.264%.

In the case of `Cc1ccc(S(=O)(=O)O)c(C)c1`, the “activation” value is -0.787%. Consider `Cc1cc2cc3c(C)cc(=O)oc3c(C)c2o1`, for which the “activation” value is -0.0102%. For the molecule `COc1nccnc1NS(=O)(=O)c1ccc(N)cc1`, the “activation” value was -0.112%.

As for `C=C(C)C1CCC(C)(O)CC1` (stereo not drawn), the “activation” value was -0.0141%. As to `CC(C)N(c1ccccc1)C(C)C`, the “activation” value is -0.524%. Regarding `CC(C)c1ccc2cc(C(C)C)ccc2c1`, the “activation” value is 0.909%. Same read-out and setting: with `C=C(C)C(=O)OCCOP(=O)(O)OCCOC(=O)C(=C)C` the figure was 0.125%.

As to `Cc1cc(Cl)c(C)cc1Cl`, the “activation” value is -0.0428%. `O=C(O)Cc1cn(-c2ccccc2)nc1-c1ccc(Cl)cc1`: the “activation” value is 1.64%.

Take `COC(=O)CCc1ccc(OCC(O)CNC(C)C)cc1` (stereo not drawn): the “activation” value is 0.336%. For the molecule `COc1ccc(-c2cc(=O)c3c(O)cc(O[C@@H]4O[C@H](CO[C@@H]5O[C@@H](C)[C@H](O)[C@@H](O)[C@H]5O)[C@@H](O)[C@H](O)[C@H]4O)cc3o2)cc1O`, the “activation” value was -0.0367%.
